Pf Dd2 growth: blocks in vitro growth of P. falciparum Dd2 | P. falciparum Dd2 growth, SYBR Green, 72 h | Potency, µM (series often up to 28.9 µM), for inactives: at the highest dose activity, negative = inhibition, usual class: inhibitors | actives 4.3% (n = 120,000) | AID 1347417; active = well fitted inhibition curve with a large enough effect;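 also: plate controls were DMSO vehicle for no effect and reference drug for full effect; nearly all actives have a fitted effect of over 65% in size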
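Infected erythrocytes (Dd2, 0.3% parasitemia, 2.5% hematocrit final) are added to compound in RPMI-1640/Albumax II medium, grown 72 h at 37C in low oxygen, then lysed with saponin/Triton-X containing SYBR Green and read by fluorescence.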
Numbers without * were called inactive; [ ] = another dose, or the depositor's remark. Many of the other results were omitted from the sample, so hits are more common in it than they were. Potency is read from the fitted curve at half-maximal effect.

`CN(C)c1nccnc1OC1CCN(C(=O)c2ccncc2)C1` (configuration not stated) gave Pf Dd2 growth inactive.
CCCC1=Nc2cc(C(=O)NCc3ccc(OC)cc3)ccc2Sc2ccc(C)cc21 was read as Pf Dd2 growth -2%.
`CC(=O)c1ccc(N2CCN(S(=O)(=O)c3cc(-c4noc(C)n4)ccc3C)CC2)cc1` gave Pf Dd2 growth 13%.
Screening Cn1cnnc1CC1CCCN(C(=O)c2ccccc2)C1 (configuration not stated) returned Pf Dd2 growth 12%.
Screening CCN1CCCC2(Cc3ccccc3CN(C(=O)CCCC(=O)O)C2)C1 (configuration not stated) returned Pf Dd2 growth -9%.
`Cc1ccc(-n2cc3c(c2-c2ccccc2Br)c(=O)n(C)c(=O)n3C)cc1N` gave Pf Dd2 growth 13µM*.
For COc1ccc(C(=O)N2CC[C@H](c3nnc(-c4ccccc4)o3)C2)cc1 the results were Pf Dd2 growth -17%[44.1 µM].
`CCOc1ccc(CC(=O)NCCc2sc3nc(-c4ccc(OC)cc4)nn3c2C)cc1` gave Pf Dd2 growth -28%.
Screening CCC(CC)C(=O)N[C@H]1CCN2C(=O)c3cc(-c4cccs4)ccc3NC(=O)[C@@H]2C1 returned Pf Dd2 growth inactive.
For O=C(C1CC1)N1CC[C@](O)(c2ccccc2)[C@H](N2CCCC2)C1 the results were Pf Dd2 growth inactive[5.79 µM].
`Cc1ccc(C)c(CN2C(=O)c3ccccc3S(=O)(=O)c3ccc(C(=O)N4CCN(C)CC4)cc32)c1` gave Pf Dd2 growth 5µM*.
`COCCN1CCCCCC(O)c2cc(C(=O)NCC(C)C)ccc21` (configuration not stated) gave Pf Dd2 growth -11%.
`CC(C)NC(=O)N1Cc2ccccc2OC2(CCN(C(=O)N3CCN(C)CC3)CC2)C1` gave Pf Dd2 growth -5%.
`CC(=O)Nc1cccc(-c2ccc(COc3ccc4c(cnn4CCC(=O)O)c3)cc2)c1` gave Pf Dd2 growth inactive.
COc1cc(=O)n2c(c1C(=O)Nc1ccccc1)CCCC2 was read as Pf Dd2 growth 48%.
Screening COC(=O)[C@@H]1Cc2c([nH]c3ccccc23)[C@H]2C[C@@H](NCCNC(C)=O)C[C@@H](c3ccc(C(C)C)cc3)N21 returned Pf Dd2 growth -21%.
For Cc1ccccc1C(=O)N1CCCC(Nc2ccc(F)cc2)C1 (configuration not stated) the results were Pf Dd2 growth -19%.
For CCCN1CCc2[nH]cnc2C12CCN(C(=O)c1ccc(CC)s1)CC2 the results were Pf Dd2 growth -6%.
Screening N#Cc1ccc(C(=O)N2CCC3(CC2)NC(=O)N(Cc2ccc(Cl)cc2)C3=O)cc1 returned Pf Dd2 growth -17%.
Screening CC(C)N1C(=O)C2(CCCC2)C1C(=O)NCc1ccccn1 (configuration not stated) returned Pf Dd2 growth -13%.
`Cc1nn2c(c1-c1ccccc1-c1ccccc1)N(Cc1ccc(OCC(=O)O)cc1)CCC2` gave Pf Dd2 growth inactive.
COC(=O)c1ccc(Cl)cc1NC(=O)N1CC(C)Oc2ccccc21 (configuration not stated) was read as Pf Dd2 growth -25%.
`COc1cccc(CSc2nc(-c3ccccc3OC)nc3c2Cc2c(CO)cnc(C)c2O3)c1` gave Pf Dd2 growth 5µM*.
`C=CCOC(=O)C1=C(C)N=C2SC=C(CC(=O)NCc3ccc(F)cc3)N2C1c1ccccc1C` (configuration not stated) gave Pf Dd2 growth 3.2µM*.
For Cc1cc(C)c(CNC(=O)c2cc(-c3cccnc3)cc3c2OCCN3C)c(=O)[nH]1 the results were Pf Dd2 growth -13%[44.1 µM].
For COCc1nc(C2CCN(C(=O)c3ccnn3C)C2)no1 (configuration not stated) the results were Pf Dd2 growth -3%.
CN(CCCN1CCOCC1)Cc1nc(-c2cccs2)no1 was read as Pf Dd2 growth -23%.
For Cc1cc(C(F)(F)F)nn1CC(=O)NCC(=O)N1CCCCCCNC(=O)CC1c1ccccc1 (configuration not stated) the results were Pf Dd2 growth -26%.
Screening Cc1nc(CC2CCN(C(=O)Nc3ccc4c(c3)OCCO4)CC2)n[nH]1 returned Pf Dd2 growth -23%.
Screening Cc1nccn1CC1CCN(C(=O)c2cn(C3CCC(N)CC3)nn2)CC1 (configuration not stated) returned Pf Dd2 growth -1%.
Screening COC1CN(c2ccc(C)cc2)C12CCN(C(=O)c1ccncc1)CC2 (configuration not stated) returned Pf Dd2 growth -25%.
For COc1ccc(CCN2CCCC(CN(C)C(=O)c3cnn(C(C)C)c3)C2)cc1 (configuration not stated) the results were Pf Dd2 growth inactive.
`CCCC(=O)N1CCc2cc(OC)c(OC)cc2C1COc1ccc(C(=O)OC)cc1` (configuration not stated) gave Pf Dd2 growth 10µM*.
Cc1ccc(-c2cc(C(=O)N3CCC(Cc4nncn4CC4CC4)CC3)c3ccccc3n2)cc1C was read as Pf Dd2 growth 2.8µM*.
Screening COCCCNc1nc(-c2c(C)noc2C)cc2cc(CN(C)C)oc12 returned Pf Dd2 growth inactive.
Screening COc1ccc(CN2CC[C@H]3COC(=O)N3c3ccccc3C2)cc1 returned Pf Dd2 growth inactive.
Screening COCCN(Cc1c(C)nn(C)c1C)CC1[C@H]2CNC[C@@H]12 (some centres not stated) returned Pf Dd2 growth 2%.
Screening CC(C)c1ccc(CC(=O)N2CCCc3ncc(C(=O)NCCc4ccccc4)cc32)cc1 returned Pf Dd2 growth inactive.
`COc1ccc(NC(=O)c2oc3ccc(S(=O)(=O)N4CCCCC4)cc3c2C)cc1Cl` gave Pf Dd2 growth 11µM*.
Screening Cc1nc(Nc2ccc(Cl)cc2)cc(-c2ccccc2)n1 returned Pf Dd2 growth 8.9µM*.
Screening COc1cccc(NC(=O)N(Cc2cn(C)c3ccccc23)C2CCCCC2)c1 returned Pf Dd2 growth 2.8µM*.
Screening CN1C[C@H](O)C[C@H]1c1nnc2n1CCN(C(=O)Cc1ccccc1)CC2 returned Pf Dd2 growth 6%.
`CCc1ccccc1CN1CCCC12Cc1ccccc1CNC2=O` (configuration not stated) gave Pf Dd2 growth 8.9µM*.
O=c1cc(N2CCOCC2)oc2c(-c3ccncc3)nccc12 was read as Pf Dd2 growth -22%[44.1 µM].
For O=C(c1ccccn1)N1CCn2c(nn(-c3ccc(Cl)cc3)c2=O)C1 the results were Pf Dd2 growth 9%.
`Cc1ccc(OCC(=O)N2CCC(c3noc(-c4cnccn4)n3)C2)cc1` (configuration not stated) gave Pf Dd2 growth inactive[5.79 µM].
For COCCNC(=O)[C@H]1C[C@H](Oc2ccccc2)CN1C(=O)COC the results were Pf Dd2 growth 25%.

High-throughput results as filed in PubChem.
